In PubChem BioAssay (NCI) one finds growth data, which are given here for 40 compounds.

This is part of a sample that, as a whole, favours compounds with a hit. Of some 83,000 tested, about 20% had one in any assay.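 Plates (96-well) were seeded with cells, treated with compound at one concentration, and incubated for 48 hours before percent growth was determined.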 Unmarked numbers belong to inactive results. Calls of active or inactive are those of the source. How the source made its calls: active means growth percent below 10; inactive means the rest.

In this test the test system is MOLT-4 leukemia. Briefly: NCI-60 one-dose screen, 48 h (100 = growth as untreated, 0 = no growth, -100 = all killed). The following applies: 10 µM unless noted.
As for `C[n+]1ccc(CCc2c[nH]c3ccccc23)cc1`, the growth is 90.5%.

As to `O=C(CI)NC(=O)NC(=O)NCc1ccccc1`, the growth is -24.5% (active).

Regarding `O=C1/C=C/[C@@H](O)[C@@H]2C[C@@H](O)C[C@H]2/C=C/CCC[C@@H](O)CCO1`, the growth is 106%.

For the compound `CC/C=C\C[C@H](O)C/C=C1/C(=O)C=C[C@@H]1C/C=C\CCCC(=O)O`, the growth is 5.7% (active).

Turning to `CCCCNC(=O)c1cc([N+](=O)[O-])cc(C2CCCCC2)c1O`, the growth was 27.1%.

As for `CC(=C(c1ccc(OCCN2CCCCC2)cc1)c1ccc(OCCN2CCCCC2)cc1)c1ccc(Cl)cc1`, the growth was -71.2% (active).

With `S=C(c1ccc2c(c1)OCO2)N1CCN(c2cccc(Cl)c2)CC1`, the growth was 30.9%.

`COc1ccc(/C(C)=C(/c2ccc(OCCCN(C)C)cc2)c2ccc(OC(=O)c3ccccc3)cc2)cc1`: the growth is 54.2%.

On to `Cc1c(CC(=S)N2CCOCC2)nnn1-c1cccc(C(F)(F)F)c1`, for which the growth is 102%.

Consider `COc1cccc(/C=C/C(=O)c2cc3c(N)c(C(=O)Nc4cccc5ccccc45)sc3nc2C)c1`, for which the growth was 16.8%.

For the compound `COc1cc(OC)c2sc(-c3ccc(-n4cncc4-c4cc(OC)c(OC)c(OC)c4)cc3)nc2c1`, the growth was 32.1%.

For `COC(=O)C(Cc1ccccc1)NC(=O)c1ccc(NC(=O)c2[nH]c(C)c(Cl)c2Cl)c(OC(C)C)c1` (stereo not given), the growth is 84.9%.

Consider `O=C(N/N=C\c1cccc([N+](=O)[O-])c1)N/N=C/c1cccc([N+](=O)[O-])c1`, for which the growth was 106%.

As to `COc1ccccc1N(C(C)=O)C1=C(Cl)C(=O)c2ccccc2C1=O`, the growth is 10.9%.

Regarding `COc1cccc(CNc2c3ccccc3nc3ccccc23)c1`, the growth was 6.41% (active).

Consider `NC1(CO)COC(c2ccccc2)OC1` (stereo not given), for which the growth was 89%.

As for `CO[C@H](C(=O)[C@@H](O)[C@@H](C)O)[C@@H]1Cc2cc3cc(O[C@H]4C[C@@H](O[C@H]5C[C@@H](O)[C@H](O)C(C)O5)[C@H](O)C(C)(O)O4)cc(O)c3c(O)c2C(=O)[C@H]1O[C@H]1C[C@@H](O[C@H]2C[C@@H](O[C@H]3C[C@@H](OC)[C@H](O)C(C)O3)[C@@H](O)C(C)O2)[C@H](O)C(C)O1` (stereo not given in full), the growth was 37.9%.

Regarding `N#Cc1c(-c2ccccc2)nc(SCC(O)CN2CCOCC2)nc1N1CCOCC1` (stereo not given), the growth was 83.2%.

Take `COc1cc(-c2nc3cc(Cl)c(Cl)cc3[nH]2)ccc1OCC(=O)N=Nc1c(O)[nH]c2ccc(Cl)cc12`: the growth is -27.8% (active).

Regarding `CNC(=O)c1ccccc1Nc1nc(Nc2cc(OC)c(OC)c(OC)c2)ncc1Br`, the growth is 66.3%.

For `C=C(C)[C@@H]1CC[C@]2(C(N)=O)CC[C@]3(C)[C@H](CC[C@@H]4[C@@]5(C)CC[C@H](OCCC#N)C(C)(C)[C@@H]5CC[C@]43C)[C@@H]12`, the growth is 70%.

On to `N#C/C(=C\C=C\c1ccc(-c2cc(Cl)ccc2Cl)o1)c1nc2ccccc2s1`, for which the growth is 99.1%.

Consider `COc1ccc(/C=C/C(c2cc(OC)c(OC)c(OC)c2)n2ccnc2)cc1O` (stereo not given), for which the growth was 31.9%.

`Cc1ccc2nc(/C(C#N)=C(/CCCO)NC(Cc3ccccc3)C(=O)OCc3ccccc3)[nH]c(=O)c2c1` (stereo not given): the growth was 112%.

For the compound `N#C/C(=C\c1ccc(-c2cccc(C(F)(F)F)c2)o1)c1ccccc1`, the growth was 89.7%.

Regarding `O=C(NC1CC(F)C1)c1cc2cccnc2n1-c1ccc(Cl)c(Cl)c1` (stereo not given), the growth is 98.9%.

Consider `CCNC(=O)Oc1ccc(/C(=C(/CC)Cc2ccccc2)c2ccc(OCCN3CCCC3)cc2)cc1`, for which the growth was 75.9%.

Turning to `COc1cc(C2C(C(=O)OCc3ccccc3)=C(C)NC(C)=C2C(=O)OCc2ccccc2)cc(OC)c1OC`, the growth is -9.95% (active).

Regarding `CN(Cc1cc(Br)cc(Br)c1O)Cc1cc(Br)cc(Br)c1O`, the growth was 21.5%.

For `Cc1c2cccnc2c(C)c2c1c1cc(CO)ccc1n2C`, the growth is 22.9%.

Turning to `S=c1[nH]c(=S)c2c(-c3ccccc3)c(-c3ccccc3)oc2[nH]1`, the growth was 101%.

`CCC1S/C(=N\N=C(\C)c2cc3cc(Cl)ccc3o2)N(c2ccccc2)C1=O` (stereo not given): the growth is 36.4%.

Take `CCN(CC)Cc1cc(Nc2ccnc3cc(Cl)ccc23)ccc1O`: the growth was 100%.

For the compound `CCOC(=O)C(Cc1ccc(OC)cc1)C(=O)OCC`, the growth was 37.7%.

For `CC1(C)CC[C@]2(C(=O)N[C@H](CO)Cc3ccccc3)CC[C@]3(C)C(=CC[C@@H]4[C@@]5(C)CCCNC(C)(C)[C@@H]5CC[C@]43C)[C@@H]2C1`, the growth was 35.1%.

For `CC(C)(C)n1cc(-c2ccnc(NCCNS(=O)(=O)c3ccc(O)cc3)c2)c(-c2cccc(O)c2)n1`, the growth was 95.1%.

Turning to `CC1(C)C(N)=Nc2cc(OCCCN3Cc4ccccc4C3)c(OCC3CC3)cc21`, the growth is 36.1%.

With `CCOC(=O)C(=CNc1cnc(Nc2ccc(N3CCOCC3)cc2)nc1Oc1ccc(OC)cc1)C(=O)OCC`, the growth was 60.5%.

With `O=C(Nc1ccccc1O)c1ccc(CNC(=O)c2ccsc2Nc2ccnc(C(F)(F)F)c2)cc1`, the growth was 4.64% (active).

For the compound `CC(=O)ON1CCCC(P(=O)(OCCSC(=O)C(C)(C)C)OCCSC(=O)C(C)(C)C)C1=O` (stereo not given), the growth is 15.5%.
